Read-outs that look alike come from different tables or passages of the source.
Columns and labels:
Settings in all cases: n = 1
CAMKK2 = system: CAMKK2
CASK = system: CASK
CDC2L1 = system: T1, CDC2L1
T1 construct: gene CDK11B

CDC2L2 = system: CDC2L2
CDC2L5 = system: T2, CDC2L5
T2 construct: gene CDK13

CDK11 = system: T3, CDK11
T3 construct: gene CDK19

CDK2 = system: CDK2
CDK3 = system: CDK3
CDK4-cyclinD1 = system: CDK4-cyclinD1
CDK4-cyclinD3 = system: CDK4-cyclinD3
[1] = concentration: 1 μM, replicates: in singlicate
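Also: KINOMEscan kinase panel screen.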

## Cc1cccc(-c2nc(-c3ccc(S(C)(=O)=O)cc3)sc2-c2ccnc(NCCc3ccccc3)c2)c1
CAMKK2; [1]
  %Inh: 0%
CASK; [1]
  %Inh: 18%
CDC2L1; [1]
  %Inh: 6%
CDC2L2; [1]
  %Inh: 0%
CDC2L5; [1]
  %Inh: 44%
CDK11; [1]
  %Inh: 0%
CDK2; [1]
  %Inh: 0%
CDK3; [1]
  %Inh: 0%
CDK4-cyclinD1; [1]
  %Inh: 0%
CDK4-cyclinD3; [1]
  %Inh: 0%

## Cn1ccc2ncnc(Oc3ccc(Nc4nc5ccccc5[nH]4)cc3)c21
CAMKK2; [1]
  %Inh: 22%
CASK; [1]
  %Inh: 0%
CDC2L1; [1]
  %Inh: 0%
CDC2L2; [1]
  %Inh: 1%
CDC2L5; [1]
  %Inh: 0%
CDK11; [1]
  %Inh: 6%
CDK2; [1]
  %Inh: 6%
CDK3; [1]
  %Inh: 0%
CDK4-cyclinD1; [1]
  %Inh: 0%
CDK4-cyclinD3; [1]
  %Inh: 0%

## Cc1ccc(-c2cc(-c3c[nH]nc3-c3ccccn3)ccn2)cc1 [GW684088]
CAMKK2; [1]
  %Inh: 26%
CASK; [1]
  %Inh: 0%
CDC2L1; [1]
  %Inh: 0%
CDC2L2; [1]
  %Inh: 17%
CDC2L5; [1]
  %Inh: 0%
CDK11; [1]
  %Inh: 16%
CDK2; [1]
  %Inh: 0%
CDK3; [1]
  %Inh: 0%
CDK4-cyclinD1; [1]
  %Inh: 28%
CDK4-cyclinD3; [1]
  %Inh: 0%

## O=C(Nc1ccc2c(c1)OCO2)NC1CCN(c2ccnc(Nc3ccc(F)cc3)n2)C1 (stereo not drawn) [GSK1379724]
CAMKK2; [1]
  %Inh: 3%
CASK; [1]
  %Inh: 21%
CDC2L1; [1]
  %Inh: 0%
CDC2L2; [1]
  %Inh: 0%
CDC2L5; [1]
  %Inh: 0%
CDK11; [1]
  %Inh: 40%
CDK2; [1]
  %Inh: 0%
CDK3; [1]
  %Inh: 8%
CDK4-cyclinD1; [1]
  %Inh: 0%
CDK4-cyclinD3; [1]
  %Inh: 0%

## O=S(=O)(c1ccc(-c2ccnc3[nH]ccc23)cc1)N1CCCC1 [GSK846226]
CAMKK2; [1]
  %Inh: 23%
CASK; [1]
  %Inh: 5%
CDC2L1; [1]
  %Inh: 0%
CDC2L2; [1]
  %Inh: 17%
CDC2L5; [1]
  %Inh: 0%
CDK11; [1]
  %Inh: 2%
CDK2; [1]
  %Inh: 0%
CDK3; [1]
  %Inh: 1%
CDK4-cyclinD1; [1]
  %Inh: 0%
CDK4-cyclinD3; [1]
  %Inh: 0%

## CC(C)(C)c1ccc(C(=O)Nc2cn3cc(-c4cccnc4)ccc3n2)cc1
CAMKK2; [1]
  %Inh: 18%
CASK; [1]
  %Inh: 0%
CDC2L1; [1]
  %Inh: 11%
CDC2L2; [1]
  %Inh: 17%
CDC2L5; [1]
  %Inh: 0%
CDK11; [1]
  %Inh: 9%
CDK2; [1]
  %Inh: 3%
CDK3; [1]
  %Inh: 10%
CDK4-cyclinD1; [1]
  %Inh: 29%
CDK4-cyclinD3; [1]
  %Inh: 0%

## Cn1ccc2ncnc(Oc3ccc(NC(=O)Nc4ccccc4)cc3)c21
CAMKK2; [1]
  %Inh: 0%
CASK; [1]
  %Inh: 0%
CDC2L1; [1]
  %Inh: 0%
CDC2L2; [1]
  %Inh: 0%
CDC2L5; [1]
  %Inh: 0%
CDK11; [1]
  %Inh: 0%
CDK2; [1]
  %Inh: 0%
CDK3; [1]
  %Inh: 11%
CDK4-cyclinD1; [1]
  %Inh: 0%
CDK4-cyclinD3; [1]
  %Inh: 0%

## COc1cc2ncn(-c3cc(OCC4CCCO4)c(C(N)=O)s3)c2cc1OC (stereo not drawn) [GSK204607]
CAMKK2; [1]
  %Inh: 8%
CASK; [1]
  %Inh: 0%
CDC2L1; [1]
  %Inh: 0%
CDC2L2; [1]
  %Inh: 8%
CDC2L5; [1]
  %Inh: 0%
CDK11; [1]
  %Inh: 0%
CDK2; [1]
  %Inh: 0%
CDK3; [1]
  %Inh: 0%
CDK4-cyclinD1; [1]
  %Inh: 0%
CDK4-cyclinD3; [1]
  %Inh: 0%

## Cc1ccccc1-n1cnc2c(N)ncnc21 [SKF-97510]
CAMKK2; [1]
  %Inh: 8%
CASK; [1]
  %Inh: 0%
CDC2L1; [1]
  %Inh: 0%
CDC2L2; [1]
  %Inh: 1%
CDC2L5; [1]
  %Inh: 0%
CDK11; [1]
  %Inh: 0%
CDK2; [1]
  %Inh: 0%
CDK3; [1]
  %Inh: 0%
CDK4-cyclinD1; [1]
  %Inh: 0%
CDK4-cyclinD3; [1]
  %Inh: 0%

## COc1ccccc1CNC(=O)c1cc(C(=O)c2ccccc2C)c[nH]1 [GSK364507]
CAMKK2; [1]
  %Inh: 5%
CASK; [1]
  %Inh: 12%
CDC2L1; [1]
  %Inh: 0%
CDC2L2; [1]
  %Inh: 19%
CDC2L5; [1]
  %Inh: 0%
CDK11; [1]
  %Inh: 15%
CDK2; [1]
  %Inh: 0%
CDK3; [1]
  %Inh: 10%
CDK4-cyclinD1; [1]
  %Inh: 0%
CDK4-cyclinD3; [1]
  %Inh: 7%

## Cc1cccc(-c2nc(Nc3ccncc3)c3ccccc3n2)n1 [GW855857]
CAMKK2; [1]
  %Inh: 7%
CASK; [1]
  %Inh: 0%
CDC2L1; [1]
  %Inh: 0%
CDC2L2; [1]
  %Inh: 0%
CDC2L5; [1]
  %Inh: 0%
CDK11; [1]
  %Inh: 0%
CDK2; [1]
  %Inh: 0%
CDK3; [1]
  %Inh: 20%
CDK4-cyclinD1; [1]
  %Inh: 13%
CDK4-cyclinD3; [1]
  %Inh: 0%

## COc1cccc(NC(=O)NC2CCN(c3ccnc(Nc4ccc(F)cc4)n3)C2)c1 (stereo not drawn) [GSK1379721]
CAMKK2; [1]
  %Inh: 14%
CASK; [1]
  %Inh: 7%
CDC2L1; [1]
  %Inh: 0%
CDC2L2; [1]
  %Inh: 14%
CDC2L5; [1]
  %Inh: 0%
CDK11; [1]
  %Inh: 59%
CDK2; [1]
  %Inh: 0%
CDK3; [1]
  %Inh: 18%
CDK4-cyclinD1; [1]
  %Inh: 0%
CDK4-cyclinD3; [1]
  %Inh: 0%

## Cc1c(Cn2ccn3c(=O)cc(N4CCOCC4)nc23)cccc1C(F)(F)F [GSK2289044]
CAMKK2; [1]
  %Inh: 18%
CASK; [1]
  %Inh: 14%
CDC2L1; [1]
  %Inh: 0%
CDC2L2; [1]
  %Inh: 13%
CDC2L5; [1]
  %Inh: 0%
CDK11; [1]
  %Inh: 0%
CDK2; [1]
  %Inh: 0%
CDK3; [1]
  %Inh: 9%
CDK4-cyclinD1; [1]
  %Inh: 0%
CDK4-cyclinD3; [1]
  %Inh: 0%

## Cc1cc(N2Cc3ccccc3C2)nc(Nc2ccc(S(=O)(=O)N3CCOCC3)cc2)n1.Cl [GSK1669917]
CAMKK2; [1]
  %Inh: 0%
CASK; [1]
  %Inh: 7%
CDC2L1; [1]
  %Inh: 0%
CDC2L2; [1]
  %Inh: 23%
CDC2L5; [1]
  %Inh: 0%
CDK11; [1]
  %Inh: 0%
CDK2; [1]
  %Inh: 0%
CDK3; [1]
  %Inh: 0%
CDK4-cyclinD1; [1]
  %Inh: 0%
CDK4-cyclinD3; [1]
  %Inh: 0%

## Cc1cc(-c2ccc3c(c2)CC[C@@H](N[C@@H](C)c2ccccc2)C3)cnc1N.Cl [GW412617]
CAMKK2; [1]
  %Inh: 23%
CASK; [1]
  %Inh: 0%
CDC2L1; [1]
  %Inh: 0%
CDC2L2; [1]
  %Inh: 2%
CDC2L5; [1]
  %Inh: 0%
CDK11; [1]
  %Inh: 40%
CDK2; [1]
  %Inh: 12%
CDK3; [1]
  %Inh: 6%
CDK4-cyclinD1; [1]
  %Inh: 0%
CDK4-cyclinD3; [1]
  %Inh: 0%

## COc1cccc(-c2cc(-c3c[nH]nc3-c3ccccn3)ccn2)c1 [GW680338]
CAMKK2; [1]
  %Inh: 9%
CASK; [1]
  %Inh: 18%
CDC2L1; [1]
  %Inh: 0%
CDC2L2; [1]
  %Inh: 9%
CDC2L5; [1]
  %Inh: 0%
CDK11; [1]
  %Inh: 10%
CDK2; [1]
  %Inh: 0%
CDK3; [1]
  %Inh: 6%
CDK4-cyclinD1; [1]
  %Inh: 58%
CDK4-cyclinD3; [1]
  %Inh: 0%

## Fc1cc(Cl)ccc1Nc1ccnc2cc(-c3ccc(CN4CCCCC4)o3)ccc12 [GW560116]
CAMKK2; [1]
  %Inh: 22%
CASK; [1]
  %Inh: 2%
CDC2L1; [1]
  %Inh: 0%
CDC2L2; [1]
  %Inh: 20%
CDC2L5; [1]
  %Inh: 0%
CDK11; [1]
  %Inh: 0%
CDK2; [1]
  %Inh: 0%
CDK3; [1]
  %Inh: 5%
CDK4-cyclinD1; [1]
  %Inh: 4%
CDK4-cyclinD3; [1]
  %Inh: 0%

## Cc1ccc(NC(=O)Nc2cccc(C(F)(F)F)c2)cc1 [GSK955403]
CAMKK2; 1 µM
  %Inh: 19%
CASK; 1 µM
  %Inh: 15%
CDC2L1; 1 µM
  %Inh: 3%
CDC2L2; 1 µM
  %Inh: 0%
CDC2L5; 1 µM
  %Inh: 0%
CDK11; 1 µM
  %Inh: 20%
CDK2; 1 µM
  %Inh: 0%
CDK3; 1 µM
  %Inh: 0%
CDK4-cyclinD1; 1 µM
  %Inh: 0%
CDK4-cyclinD3; 1 µM
  %Inh: 0%

Reference: paper PMC5540273 (PLoS ONE, 2017)
